Calls of active or inactive are those of the source.
Key:
[1] = optical density shifts of acrAB sulA E. coli – strain DRC41, OD650, 48 h, E. coli filamentation inducer project, primary screen (AID 1152); details: higher = more signal, called active from +8 up or from −8 down;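 also: E. coli MC1000 strain DRC41 lacking acrAB efflux pump and sulA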
[2] = probe aLefty1 binding on compound microarray – biochemical, small-molecule microarray, 635/667 nm fluorescence, primary screen (AID 1153); details: higher = more signal;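 also: score merges spot fluorescence with signal-to-noise ratio from the scanned slide images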
[3] = plasmodial surface anion channel blockers, osmotic lysis – cell-based, P. falciparum Indochina, OD700, 1 h, primary screen (AID 1154); details: P. falciparum Indochina infected RBC osmotic lysis, higher = more signal, called active from +8 up or from −8 down
[4] = plasmodial surface anion channel blockers, osmotic lysis – cell-based, P. falciparum Indochina, OD700, 2 h, primary screen (AID 1155);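 also: lysis reports solute entry through the parasite surface anion channel PSAC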; details: P. falciparum Indochina infected erythrocytes, higher = more signal, called active from +8 up or from −8 down
[5] = changes in parasitized red cell lysis, either direction – P. falciparum Indochina, OD700, 3 h, PSAC antagonist project, primary screen (AID 1156); details: P. falciparum-infected erythrocytes, osmotic lysis, higher = more signal, called active from +8 up or from −8 down
[6] = plasmodial surface anion channel blockers, osmotic lysis – cell-based, P. falciparum Indochina, OD700, 18 h, primary screen (AID 1157); details: P. falciparum Indochina infected erythrocytes, osmotic lysis OD700, 18 h; higher = more signal, called active from +8 up or from −8 down
[7] = S6 kinase pathway phospho-S6 level changes – cell-based, A549, cytoblot, luminescence, serum-stimulated, primary screen (AID 1158); details: 5 h, higher = more signal;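 also: serum-stimulated A549 lung adenocarcinoma cells; signal is phosphorylated S6 detected by cytoblot immunostaining with HRP secondary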
[8] = target: NADPH oxidase 2 (Homo sapiens) (UniProt P04839); experiment: compounds shifting NOX2 Amplex Red fluorescence – cell-based, HEK293-NOX2, PMA-stimulated, NOX inhibitor project, primary screen (AID 1159); details: 45 min, higher = more signal, called active from +8 up or from −8 down; also: test concentration not given here
[9] = target: NADPH oxidase 4 (Homo sapiens) (UniProt Q9NPH5); experiment: compounds shifting NOX4 Amplex Red fluorescence – cell-based, HEK293-NOX4, tetracycline-induced, NOX inhibitor project, primary screen (AID 1160); details: HEK293-NOX4, Amplex Red H2O2 fluorescence, 45 min; higher = more signal, called active from +8 up or from −8 down
[10] = target: NADPH oxidase 5 (Homo sapiens) (UniProt Q96PH1); experiment: compounds shifting NOX5 Amplex Red fluorescence – cell-based, HEK293-NOX5, NOX inhibitor project, primary screen (AID 1161); details: HEK293-NOX5, ionomycin, 45 min, higher = more signal
Sequence of NADPH oxidase 5 (Homo sapiens) (Q96PH1 whole entry, looked up): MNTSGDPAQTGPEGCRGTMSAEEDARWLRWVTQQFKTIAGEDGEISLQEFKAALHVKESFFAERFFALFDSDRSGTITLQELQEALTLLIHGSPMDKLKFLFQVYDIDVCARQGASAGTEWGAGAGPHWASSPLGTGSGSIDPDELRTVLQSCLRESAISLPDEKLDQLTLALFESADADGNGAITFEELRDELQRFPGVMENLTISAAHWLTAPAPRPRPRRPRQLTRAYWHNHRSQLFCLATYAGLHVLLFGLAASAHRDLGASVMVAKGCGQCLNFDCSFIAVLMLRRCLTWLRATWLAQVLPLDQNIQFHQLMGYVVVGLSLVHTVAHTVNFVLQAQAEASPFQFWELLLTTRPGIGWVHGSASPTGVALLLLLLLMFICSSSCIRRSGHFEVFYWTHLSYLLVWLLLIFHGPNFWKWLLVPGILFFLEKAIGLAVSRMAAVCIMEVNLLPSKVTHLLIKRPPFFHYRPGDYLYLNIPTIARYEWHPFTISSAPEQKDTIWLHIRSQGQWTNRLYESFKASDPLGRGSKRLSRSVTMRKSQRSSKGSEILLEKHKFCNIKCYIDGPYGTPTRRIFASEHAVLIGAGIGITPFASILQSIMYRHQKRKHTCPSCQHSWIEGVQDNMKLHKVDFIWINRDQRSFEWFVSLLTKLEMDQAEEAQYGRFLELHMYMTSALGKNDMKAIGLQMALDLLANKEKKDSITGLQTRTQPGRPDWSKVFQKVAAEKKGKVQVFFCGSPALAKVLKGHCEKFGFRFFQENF

Sequence of NADPH oxidase 4 (Homo sapiens) (Q9NPH5 whole entry, looked up): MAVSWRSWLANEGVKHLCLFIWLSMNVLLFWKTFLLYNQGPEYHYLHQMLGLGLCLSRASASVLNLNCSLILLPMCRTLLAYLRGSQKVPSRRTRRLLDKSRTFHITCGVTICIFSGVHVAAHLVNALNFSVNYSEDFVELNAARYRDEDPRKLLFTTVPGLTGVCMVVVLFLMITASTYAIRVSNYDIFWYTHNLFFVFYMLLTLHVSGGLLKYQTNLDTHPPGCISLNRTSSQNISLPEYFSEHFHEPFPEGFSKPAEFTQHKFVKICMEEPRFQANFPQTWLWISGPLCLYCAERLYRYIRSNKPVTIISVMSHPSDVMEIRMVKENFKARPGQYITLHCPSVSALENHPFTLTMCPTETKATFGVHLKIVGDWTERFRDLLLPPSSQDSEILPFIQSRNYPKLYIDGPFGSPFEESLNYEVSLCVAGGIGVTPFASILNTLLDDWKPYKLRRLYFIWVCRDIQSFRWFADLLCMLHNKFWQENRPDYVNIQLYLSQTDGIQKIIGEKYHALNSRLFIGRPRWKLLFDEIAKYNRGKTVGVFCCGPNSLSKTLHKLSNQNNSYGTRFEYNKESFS
Sequence of NADPH oxidase 2 (Homo sapiens) (P04839 whole entry, looked up): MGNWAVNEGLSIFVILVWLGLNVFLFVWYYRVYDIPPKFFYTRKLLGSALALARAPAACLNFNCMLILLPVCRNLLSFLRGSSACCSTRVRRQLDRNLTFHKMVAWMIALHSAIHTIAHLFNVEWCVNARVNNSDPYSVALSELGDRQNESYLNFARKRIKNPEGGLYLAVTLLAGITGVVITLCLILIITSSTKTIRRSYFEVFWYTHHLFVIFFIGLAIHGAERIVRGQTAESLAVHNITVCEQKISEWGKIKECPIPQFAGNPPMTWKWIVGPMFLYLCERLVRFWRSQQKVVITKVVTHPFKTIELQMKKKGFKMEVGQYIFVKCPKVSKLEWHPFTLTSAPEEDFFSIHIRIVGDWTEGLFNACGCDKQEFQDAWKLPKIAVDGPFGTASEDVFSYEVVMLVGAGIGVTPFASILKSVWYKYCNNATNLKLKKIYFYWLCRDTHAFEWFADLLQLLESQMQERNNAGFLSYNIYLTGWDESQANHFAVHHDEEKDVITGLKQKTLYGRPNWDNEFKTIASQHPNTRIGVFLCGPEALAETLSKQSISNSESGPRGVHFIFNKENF

Compound | z-score [1] | composite z-score [2] | z-score [3] | z-score [4] | z-score [5] | z-score [6] | z-score [7] | z-score [8] | z-score [9] | z-score [10]
CCOC(=O)[C@H](CC(C)C)NC(=O)CCC1CC(OC(=O)NCCc2ccc(F)cc2)CC2(CCCC(COC(=O)NCC(c3ccccc3)c3ccccc3)O2)O1 (stereo not given in full) | -1.18 (inactive) | -0.147 | 4 (inactive) | -0.523 (inactive) | 0.784 (inactive) | -0.316 (inactive) | 0.0441 | 1.47 (inactive) | 1.88 (inactive) | 1.52
COC(=O)C=CCCc1coc(C=CCNC(=O)OC)n1 | -0.747 (inactive) | 0.632 | 1.78 (inactive) | 0.713 (inactive) | 1.13 (inactive) | 0.247 (inactive) | 0.41 | 0.575 (inactive) | 0.532 (inactive) | 0.21
CC(=O)OC[C@H]1O[C@H](C#Cc2ccccc2)C=C[C@@H]1OC(C)=O | 0.714 (inactive) | -0.234 | 1.12 (inactive) | -0.08 (inactive) | -0.0923 (inactive) | -0.219 (inactive) | -0.283 | 1.61 (inactive) | 0.415 (inactive) | 1.54
CCOC(=O)NN=C1C[C@@H](O)[C@@H](O)[C@@H]2[C@@H]3C(=O)N(C(C)(C)C)C(=O)[C@@H]3CC[C@H]12 | 1.04 (inactive) | 0.0701 | 0.521 (inactive) | 0.16 (inactive) | 0.786 (inactive) | 0.18 (inactive) | 0.698 | -1.89 (inactive) | 0.644 (inactive) | 0.0282
CC(C)=CCCC(C)=CCON=C1C[C@@H](O)[C@@H](O)[C@@H]2[C@@H]3C(=O)N(c4ccc(F)cc4F)C(=O)[C@@H]3CC[C@@H]12 | 0.217 (inactive) | 0.0999 | 4.44 (inactive) | 1.21 (inactive) | 2.06 (inactive) | 1.07 (inactive) | -0.718 | -0.333 (inactive) | -0.0951 (inactive) | 0.0854
COC(=O)CC=C[C@@H](C)[C@@H](C=NOC[C@H]1O[C@H](c2ccccc2)C=C[C@@H]1Oc1ccc(OC)cc1)OC | -0.425 (inactive) | -0.148 | 4.7 (inactive) | 1.15 (inactive) | -0.469 (inactive) | 0.393 (inactive) | -0.516 | -0.323 (inactive) | 0.338 (inactive) | -0.549
COC(=O)CC=C[C@@H](C)[C@@H](C=NO[C@H](C)c1cn([C@@H]2COC[C@H]2O)nn1)NS(=O)(=O)c1ccc(C)cc1 | 0.876 (inactive) | -0.274 | 1.43 (inactive) | 0.269 (inactive) | 0.785 (inactive) | 0.465 (inactive) | 0.459 | -0.283 (inactive) | 0.891 (inactive) | 0.309
CCOC(=O)[C@H](Cc1ccccc1)NC(=O)CCC1CC(OC(=O)NCCc2ccc(F)cc2)CC2(CCCC(COC(=O)NCCCN3CCCC3=O)O2)O1 (stereo not given in full) | 0.141 (inactive) | -0.105 | -1.36 (inactive) | -0.861 (inactive) | -0.0494 (inactive) | -0.445 (inactive) | 0.94 | -0.232 (inactive) | 0.192 (inactive) | -1.09
C#CCCCON=C1C[C@@H](O)[C@@H](O)[C@@H]2[C@@H]3C(=O)N(C(C)(C)C)C(=O)[C@@H]3CC[C@H]12 | 0.233 (inactive) | 0.571 | 3.84 (inactive) | 0.371 (inactive) | -0.342 (inactive) | 0.204 (inactive) | -0.162 | -0.722 (inactive) | 0.132 (inactive) | 0.307
CCOC(=O)[C@H](CC(C)C)NC(=O)CCC1CC(OC(=O)NCCc2ccc(F)cc2)CC2(CCCC(COC(=O)NCCc3ccccc3OC)O2)O1 (stereo not given in full) | -0.501 (inactive) | -0.0603 | -1.58 (inactive) | -0.344 (inactive) | -0.17 (inactive) | -0.142 (inactive) | -0.0491 | 0.00967 (inactive) | 0.15 (inactive) | -0.0222
COC(=O)[C@H]1O[C@@H](c2c(OC)c(OC)c(C)c(OC)c2OC)[C@H](C)[C@@H](O)[C@H]1C | 0.855 (inactive) | -0.0505 | 0.516 (inactive) | 0.183 (inactive) | 0.92 (inactive) | 0.587 (inactive) | 0.817 | 0.933 (inactive) | 0.792 (inactive) | 0.194
C=CC[C@@H]1C=C[C@H](ON=C(C)CCC(=O)OC[C@H]2O[C@H](c3ccccc3)C=C[C@@H]2Oc2ccc(OC)cc2)[C@@H](CO)O1 | 0.871 (inactive) | -0.291 | 10.9 (active) | 1.25 (inactive) | 1.2 (inactive) | 0.637 (inactive) | -0.0785 | -3.06 (inactive) | 0.605 (inactive) | -2.79
CCOC(=O)[C@H](Cc1ccccc1)NC(=O)CCC1CC(OC(=O)NCc2ccc3c(c2)OCO3)CC2(CCCC(COC(=O)NCCc3ccccc3OC)O2)O1 (stereo not given in full) | -0.567 (inactive) | -0.0547 | 1.3 (inactive) | 0.627 (inactive) | -0.451 (inactive) | 0.222 (inactive) | -0.254 | 0.799 (inactive) | -1.05 (inactive) | 1.28
C=CC1=C[C@H](O)[C@@H]2O[C@@H]2C12OCCCO2 | 0.104 (inactive) | -0.275 | -0.179 (inactive) | 0.191 (inactive) | -0.264 (inactive) | -0.121 (inactive) | -0.495 | -1.11 (inactive) | 0.617 (inactive) | 0.629
CON=Cc1ccc(C(=O)N2[C@H](c3ccc(C)cc3)[C@@H](C)CC[C@H]2C(=O)OC)cc1 | -0.134 (inactive) | -0.147 | 1.65 (inactive) | 1.25 (inactive) | 0.0014 (inactive) | 1.1 (inactive) | -0.0424 | -0.88 (inactive) | -0.304 (inactive) | -0.376
Cn1c(=O)n2n(c1=O)[C@H]1[C@H](O)[C@@H]3O[C@@H]3C(=NOCc3ccccc3)[C@H]1CC2 | -0.022 (inactive) | -0.0501 | -0.347 (inactive) | 0.0184 (inactive) | -0.432 (inactive) | 0.206 (inactive) | -0.807 | 0.265 (inactive) | 0.456 (inactive) | 0.632
Cc1cc2c(c(=O)o1)[C@@H](O)[C@H]1O[C@H]1C2=O | -1.63 (inactive) | -0.0547 | 0.381 (inactive) | 0.716 (inactive) | 0.634 (inactive) | 0.348 (inactive) | 0.0719 | 1.6 (inactive) | -0.899 (inactive) | -1.31
O=C(NN=C1C[C@@H](O)[C@@H](O)[C@@H]2[C@@H]3C(=O)N(C[C@@H]4CCCO4)C(=O)[C@@H]3CC[C@@H]12)OCc1ccccc1 | 0.828 (inactive) | -0.24 | 0.423 (inactive) | -1.35 (inactive) | 0.449 (inactive) | -1.97 (inactive) | 2.18 | -0.532 (inactive) | 0.554 (inactive) | 0.8
COC(=O)CC=C[C@@H](C)[C@@H](C=NOCC[C@@H]1C=C[C@H](OC(C)=O)[C@@H](COC(C)=O)O1)OC | -0.35 (inactive) | -0.0969 | 0.551 (inactive) | 0.239 (inactive) | -0.5 (inactive) | 0.171 (inactive) | -0.801 | 0.464 (inactive) | 0.934 (inactive) | 0.855
CO[C@H]1COC(=O)CC=C[C@H](C)[C@@H](OC)COC(=O)[C@@H](C)NC(=O)CC=C[C@@H]1C | 0.0321 (inactive) | -0.152 | -0.848 (inactive) | -0.863 (inactive) | -0.372 (inactive) | -1.99 (inactive) | 1.03 | -0.22 (inactive) | 0.403 (inactive) | -0.0966
CCOC(=O)[C@H](Cc1ccccc1)NC(=O)OC1CC(CCC2CC(CC)=NO2)OC2(CCCC(COC(=O)NCCC(C)C)O2)C1 (stereo not given in full) | -0.0799 (inactive) | -0.101 | 3.14 (inactive) | -0.0787 (inactive) | -0.648 (inactive) | -0.39 (inactive) | -0.459 | -0.405 (inactive) | 0.109 (inactive) | 1.04
C[C@@H]1C=CCC(=O)OC[C@H]2O[C@@H](C=C[C@@H]2O)[C@H](C)C=CCC(=O)OC1 | 0.625 (inactive) | -0.106 | 0.119 (inactive) | -1.48 (inactive) | -0.71 (inactive) | -2.02 (inactive) | 1.61 | -0.601 (inactive) | 0.346 (inactive) | 0.58
CCOC(=O)[C@H](CC(C)C)NC(=O)CCC1CC(OC(=O)NCc2ccc3c(c2)OCO3)CC2(CCCC(COC(=O)NCC(c3ccccc3)c3ccccc3)O2)O1 (stereo not given in full) | 0.0056 (inactive) | -0.106 | 2.08 (inactive) | 0.316 (inactive) | -0.532 (inactive) | -0.071 (inactive) | -0.438 | -0.312 (inactive) | 1.03 (inactive) | 0.698
CCN1C(=O)[C@H]2[C@H]3[C@H](O)[C@H](O)CC(=NO[C@@H](C)c4cn([C@H](CO)Cc5ccccc5)nn4)[C@@H]3CC[C@H]2C1=O | 0.115 (inactive) | 0.0618 | 0.202 (inactive) | 0.453 (inactive) | 0.357 (inactive) | 0.146 (inactive) | -0.66 | 0.0799 (inactive) | -2.08 (inactive) | 0.0391
CC(C)=NO[C@H](C)c1cn([C@H](CO)Cc2ccccc2)nn1 | -2.06 (inactive) | -0.142 | 0.29 (inactive) | 0.0191 (inactive) | -0.188 (inactive) | 0.269 (inactive) | 0.225 | 0.849 (inactive) | -0.311 (inactive) | -0.281
COC(=O)NCC=Cc1nc(CCCO)co1 | -0.0186 (inactive) | -0.164 | 0.0325 (inactive) | 0.496 (inactive) | -0.304 (inactive) | -0.145 (inactive) | -0.726 | -0.745 (inactive) | 0.996 (inactive) | 0.449

— PubChem BioAssay
